Measured values from PubChem BioAssay AID463173 (ICCB-Longwood Screening Facility, Harvard Medical School, 2010).
In all, about 52,000 compounds went through this assay and about 1,700 (3.3%) were called active. Cut-off read from the data, not from the text of the source: active = survival mostly below about 52% (no sharp cut-off); inactive = mostly above about 56%. The sample as a whole holds a higher share of actives than the screen did.

tested on: Wild type; assay: growth inhibition of S. aureus wild type versus tarO mutant, primary screen, teichoic acid synthesis inhibitors, RN4220, OD600 (AID 463173); settings: S. aureus RN4220 wild type/DeltatarO growth, OD600, 18 h, active compounds read low, screened at 18.75 µg/mL (by protocol)

Which survival does the source give for `Cc1cccc(N2CCN(C(=O)c3ccc4c(Cl)c5c(nc4c3)CCCC5)CC2)c1C` here?
The survival was 88% (inactive).

How did the survival turn out when `CCOC(=O)c1[nH]c(C)c(CCC(=O)Nc2c(C)cc(C)cc2C)c1C` was run?
Its survival is 127% (inactive).

For `Fc1ccc(Nc2nc(SCc3ccc(Cl)cc3)nc3ccccc23)cc1`, which survival is on record?
The survival was 90% (inactive).

Which survival does the source give for `COC(=O)c1ccc(NC(=O)c2cccc3c2C(=O)N(C2CCCCC2)C3)cc1` here?
Its survival is 88% (inactive).

For `CCOC(=O)c1c(C)c(-c2ccccc2)n(CC(=O)Nc2ccc(OCC)cc2)c1C`, which survival is on record?
The survival was 82% (inactive).

For `CC1CCN(C(=O)Cn2ncc3c4ccccc4n(Cc4ccc(Cl)cc4)c3c2=O)CC1`, which survival is on record?
Its survival is 95% (inactive).

`Cc1c(C(=O)N2CCC(C)CC2)c(S(=O)(=O)NCc2ccc(Cl)cc2)c(C)n1C` was tested. Which survival did it give?
Its survival is 133% (inactive).

With `CCOc1cc(C(=O)N(Cc2nc(-c3ccc(C)cc3)no2)C(C)C)cc(OCC)c1OCC` as the compound, how does the survival read?
Its survival is 15% (active).

With `CCOC(=O)c1cnc2ccc(OC)cc2c1Nc1ccc(OCc2ccccc2Cl)cc1` as the compound, how does the survival read?
The survival was 6% (active).

For `Cc1ccccc1C(=O)Nc1c(C)nc(Nc2ccccc2)nc1Nc1ccccc1`, which survival is on record?
Its survival is 94% (inactive).

With `Cc1cccc(-c2nc3scc(CCNC(=O)c4ccc(Br)o4)n3n2)c1` as the compound, how does the survival read?
The survival was 74% (inactive).

`CC(=O)N1CCc2cc(S(=O)(=O)NC(Cc3ccccc3)C(=O)Nc3ccc(C)cc3C)ccc21` (stereo not given) was tested. Which survival did it give?
Its survival is 74% (inactive).

Which survival does the source give for `CCC(CC)N1CCN(S(=O)(=O)c2ccc(NC(C)=O)cc2)CC1` here?
The survival was 113% (inactive).

How did the survival turn out when `CCOC(=O)c1c(S(=O)(=O)N2CCC(C(=O)Nc3cccc(C#N)c3)CC2)c(C)n(C)c1C` was run?
The survival was 115% (inactive).

`CC(C)OCCCn1c(=O)c2ccccc2n2c(-c3cc(Cl)ccc3O)nnc12` was tested. Which survival did it give?
Its survival is 94% (inactive).

With `Cc1ccc(NC(=O)c2c(NC(=O)Cc3ccccc3)sc3c2CCCC3)cc1` as the compound, how does the survival read?
Its survival is 49% (inactive).

For `Cc1ccc(C)c(NC(=O)CN(Cc2ccccc2)S(=O)(=O)c2ccc3nc(C)sc3c2)c1`, which survival is on record?
Its survival is 66% (inactive).

Which survival does the source give for `CCc1cccc(CC)c1N(COC)C(=O)Cn1c(CC)nc2ccccc21` here?
The survival was 74% (inactive).

Which survival does the source give for `Cc1ccc(N2CCN(Cc3nnc(-c4ccccc4F)o3)CC2)c(C)c1` here?
The survival was 15% (active).

How did the survival turn out when `CCCN(C(=O)c1cc2c(Cl)nc3ccccc3c2s1)c1cccc(C)c1` was run?
The survival was 1% (active).

For `Cc1ccc(-n2c(=O)c3c(C)c(C)sc3n(Cc3ccc(F)cc3Cl)c2=O)cc1C`, which survival is on record?
The survival was 60% (inactive).

For `Cc1ccccc1OCc1nc2ccccc2n1Cc1ccccc1Cl`, which survival is on record?
Its survival is 0% (active).

`O=C(Cc1ccccc1)NC1CC(=O)N(c2ccccc2)C1` (stereo not given) was tested. Which survival did it give?
Its survival is 76% (inactive).

For `CCc1ccc(-n2c(=O)c3c(C)c(C(=O)N(C)C)sc3n(CC(=O)Nc3cc(Cl)ccc3C)c2=O)cc1`, which survival is on record?
Its survival is 129% (inactive).

Which survival does the source give for `COCCN1C(=O)c2[nH]nc(-c3ccccc3O)c2C1c1ccc(OCc2ccccc2)c(OC)c1` (stereo not given) here?
Its survival is 43% (inactive).

For `CCOc1ccc(C2Nc3c(C)cccc3-c3cc(C)nn32)cc1` (stereo not given), which survival is on record?
Its survival is -14% (active).

How did the survival turn out when `Cc1ccc2[nH]c3c(=O)n(CC(=O)NC(C)C)ncc3c2c1` was run?
Its survival is 1% (active).

With `CCCN(CCC)CC(O)Cn1cc(/C=C/C(=O)c2ccc(Br)cc2)c2ccccc21` (stereo not given) as the compound, how does the survival read?
The survival was 85% (inactive).

Which survival does the source give for `Cc1c(C(=O)Nc2ccc(F)c(Cl)c2)sc2nc3n(c(=O)c12)CCC3` here?
The survival was 81% (inactive).

`Cc1ccc(OCC(=O)Nc2ccc(C(=O)OCc3cc(=O)n4nc(C5CC5)sc4n3)cc2)cc1` was tested. Which survival did it give?
Its survival is 81% (inactive).

How did the survival turn out when `Cc1ccccc1C(=O)NCC(c1ccc(N(C)C)cc1)N1CCCC1` (stereo not given) was run?
The survival was 66% (inactive).

With `CCCCn1c(CCCNC(=O)c2cccc(C)c2)nc2ccccc21` as the compound, how does the survival read?
The survival was 73% (inactive).

With `CC(C)(C)c1ccc(-c2nc(NC(=O)CSc3ncnc4sc5c(c34)CCCC5)ns2)cc1` as the compound, how does the survival read?
The survival was 73% (inactive).

How did the survival turn out when `COc1ccc(CCNC(=O)CCCCn2c(=O)c3ccccc3n(Cc3ccc(Cl)cc3)c2=O)cc1OC` was run?
Its survival is 105% (inactive).

Which survival does the source give for `COc1cccc(CCNC(=O)c2cnc3sc(N4CCCCCC4)nn3c2=O)c1` here?
The survival was 80% (inactive).

Which survival does the source give for `Cc1ccc(NC(=O)N2CCN(c3cc(-c4noc(C)n4)ccc3C)CC2)c(C)c1` here?
Its survival is 72% (inactive).

For `O=C(CCC(=O)N1CCOc2ccccc21)NCc1cccs1`, which survival is on record?
The survival was 83% (inactive).

Which survival does the source give for `CCc1ccc(S(=O)(=O)c2cnc3ccc(OC)cc3c2N2CCCC(C)C2)cc1` (stereo not given) here?
Its survival is 2% (active).

`CC(C)c1ccc(NC(=O)Cn2c(=O)oc3cc(S(=O)(=O)N4CCCC4)ccc32)cc1` was tested. Which survival did it give?
Its survival is 124% (inactive).

For `Cc1cccc(NC(=O)c2cc3c(=O)n(Cc4cccnc4)ccc3nc2C)c1`, which survival is on record?
Its survival is -3% (active).

How did the survival turn out when `COC(=O)c1scc(-c2ccc(C)cc2)c1S(=O)(=O)Nc1ccc(F)cc1F` was run?
The survival was 72% (inactive).

With `COc1cc(C(=O)OCc2cc(=O)n3ccsc3n2)cc(OC)c1OC` as the compound, how does the survival read?
Its survival is -4% (active).

Which survival does the source give for `CSc1ccc(CCNC(=O)CCc2c(C)nc3ncnn3c2C)cc1` here?
Its survival is 71% (inactive).

`CC(C)c1ccc(NC(=O)c2ccc(CN3CC(=O)N4CCCCC4C3=O)cc2)cc1` (stereo not given) was tested. Which survival did it give?
Its survival is 90% (inactive).

For `CCCc1nn2c(=O)cc(COC(=O)c3cccc(NC(=O)c4ccc(OCC)cc4)c3)nc2s1`, which survival is on record?
The survival was -2% (active).

With `O=C(Cn1cnc2nc3c(cc2c1=O)CCCC3)N1CCN(c2cccc(C(F)(F)F)c2)CC1` as the compound, how does the survival read?
Its survival is 14% (active).

With `COc1ccc(-c2nc3ccccc3n2Cc2ccc(C(C)C)cc2)cc1` as the compound, how does the survival read?
Its survival is -8% (active).

How did the survival turn out when `N#CC1=C(N)SC(N)=C(C#N)C1c1cc2c(cc1Cl)OCO2` was run?
The survival was 112% (inactive).

Which survival does the source give for `O=C(CSc1nc2c(c(=O)[nH]1)CCC2)Nc1cc(C(F)(F)F)ccc1Cl` here?
Its survival is 85% (inactive).

For `CCC(c1nnnn1C1CCCC1)N1CCN(Cc2ccccc2)CC1` (stereo not given), which survival is on record?
Its survival is 104% (inactive).

Which survival does the source give for `COc1ccc(-c2cc(C(F)(F)F)nc(NCc3ccc(Cl)cc3)n2)cc1` here?
The survival was -3% (active).

How did the survival turn out when `Cc1cccc(-c2nc(SCc3ccc(Br)cc3)n3[nH]c(=O)cc3n2)c1` was run?
Its survival is 83% (inactive).

With `Cc1ccc(-c2c3c(=O)n(C)c(=O)n(C)c3c3n2-c2ccccc2NC3c2ccc(C)cc2O)cc1` (stereo not given) as the compound, how does the survival read?
Its survival is -8% (active).

How did the survival turn out when `CCOc1ccc(Nc2c(S(=O)(=O)c3ccccc3)cnc3ccc(F)cc23)cc1` was run?
The survival was 61% (inactive).

Which survival does the source give for `COc1ccccc1C(=O)CC1(O)C(=O)N(CC(N)=O)c2ccccc21` (stereo not given) here?
Its survival is 65% (inactive).

With `CC(=O)Nc1ccc(S(=O)(=O)Nc2ccc(-c3cn4c(C)csc4n3)cc2)cc1` as the compound, how does the survival read?
Its survival is 69% (inactive).

For `Cc1ccc2cccc(NC(=O)c3cccc4c(Cl)cccc34)c2n1`, which survival is on record?
The survival was 69% (inactive).

With `CC(=O)c1ccc(NC(=O)Cn2ncc3c(C)n(Cc4ccc(F)cc4)c(C)c3c2=O)cc1` as the compound, how does the survival read?
Its survival is 74% (inactive).

How did the survival turn out when `COc1ccc(CNS(=O)(=O)c2cc3c(cc2C)n(C)c(=O)c(=O)n3C)cc1` was run?
Its survival is 77% (inactive).

Which survival does the source give for `COC(=O)c1ccc2c(=O)n(CCCCCC(=O)N3CCN(c4ccc(OC)cc4)CC3)c(=O)[nH]c2c1` here?
Its survival is 66% (inactive).

For `Cc1ccccc1NCc1nc2ccccc2n1CCOc1ccccc1`, which survival is on record?
The survival was -20% (active).

For `NC(=O)c1ccccc1NC(=O)CSc1nc(N)cc(=O)[nH]1`, which survival is on record?
Its survival is 111% (inactive).

`COc1ccc(NC(=O)c2cc3c(=O)n(Cc4cccnc4)ccc3nc2C)c(OC)c1` was tested. Which survival did it give?
The survival was 88% (inactive).

With `Cc1cccc(-n2cnc3cc(C(=O)NCc4ccccc4Cl)ccc32)c1` as the compound, how does the survival read?
Its survival is 68% (inactive).

How did the survival turn out when `Cc1nn(C(=O)c2ccccc2F)c(C)c1S(=O)(=O)N1CCOCC1` was run?
Its survival is 66% (inactive).
